# Measurements taken from the supplement of paper PMC8285479.
# Where a name gives a salt, the structure may show the parent alone. ± gives the standard deviation of the averaged measurements. The full ranking holds about 1,900 compounds; the median of “normalised cell viability (NPI; 0 = phenylarsine oxide control, 1 = DMSO control)” is about 1, and the lowest 2% start at about 0.039. The full list was thinned out, with the lowest values kept by preference.
# Tested on: NCI-H1944
# Assay: normalised cell viability (NPI; 0 = phenylarsine oxide control, 1 = DMSO control) (fraction of DMSO control); NCI-H1944 is a non-small cell lung cancer line; higher = more viable cells (less compound toxicity)
# Conditions: 6 days
# [1] = glucocorticoid arm: hydrocortisone 2.75 uM co-treatment, compound 1 µM
# [2] = glucocorticoid arm: hydrocortisone 2.75 uM co-treatment, compound 5 µM
# [3] = glucocorticoid arm: hydrocortisone 2.75 uM pre-treated 2 days and continued, compound 1 µM
# [4] = glucocorticoid arm: hydrocortisone 2.75 uM pre-treated 2 days and continued, compound 5 µM
# [5] = glucocorticoid arm: vehicle, compound 1 µM
# [6] = glucocorticoid arm: vehicle, compound 5 µM
# 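Further: CTB read-out in 384-well plates, triplicate wells, NPI normalised per plate against 1 µM phenylarsine oxide (0) and 0.1% DMSO (1) controls.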
SMILES,normalised cell viability [1],normalised cell viability [2],normalised cell viability [3],normalised cell viability [4],normalised cell viability [5],normalised cell viability [6]
COc1cc(C(O)CN)ccc1O (racemic) [(±)-Normetanephrine hydrochloride],0.9973 ± 0.0025,1.01 ± 0.021,1.01 ± 0.01,0.867 ± 0.27,0.9953 ± 0.0045,1 ± 0.016
C[C@H]1OC[C@@H](C[N+](C)(C)C)O1 [(+)-cis-Dioxolane],1.017 ± 0.0058,1.02 ± 0.01,1 ± 0.018,1.04 ± 0.081,1.01 ± 0.01,1.006 ± 0.0063
COc1ccc2c3c1O[C@H]1C(=O)CC[C@@]4(O)C(C2)N(CC2CC2)CCC314 (stereo partly drawn) [3-Methoxynaltrexone hydrochloride],0.9917 ± 0.0068,0.99 ± 0.018,0.985 ± 0.013,1.02 ± 0.07,0.9977 ± 0.0025,0.998 ± 0.013
c1ccc(C2(c3ccccc3)CC2C2=NCCN2)cc1 (stereo not drawn) [Cibenzoline succinate],0.992 ± 0.013,0.994 ± 0.027,1.003 ± 0.0058,1.02 ± 0.078,1.007 ± 0.0058,1.01 ± 0.01
CN1CCCCC1Cn1cc(C(=O)c2cc([N+](=O)[O-])ccc2I)c2ccccc21 (stereo not drawn),1.02 ± 0.015,0.99 ± 0.026,1.04 ± 0.01,1.01 ± 0.029,1.013 ± 0.0058,1.001 ± 0.0081
CCCN1CC[C@@H]2c3cc(O)ccc3CC[C@@H]21 (racemic) [cis(+/-)-8-OH-PBZI hydrobromide],0.993 ± 0.011,0.975 ± 0.021,1.01,1.02 ± 0.092,0.9937 ± 0.0071,1.007 ± 0.0058
C[C@H]1CNCCc2ccc(Cl)cc21 [Lorcaserin HCl],1.003 ± 0.0064,1.02 ± 0.029,1 ± 0.019,1.02 ± 0.029,1.003 ± 0.0061,0.998 ± 0.0035
N[C@@H](Cn1ccc(=O)[nH]c1=O)C(=O)O [S(-)-Willardiine],1.007 ± 0.0058,1.023 ± 0.0058,0.847 ± 0.28,1.02 ± 0.015,1.002 ± 0.007,1.007 ± 0.0058
c1ccc2c(c1)[I+]c1ccccc1-2 [Diphenyleneiodonium chloride],0.45 ± 0.015,0.0556 ± 0.0019,0.649 ± 0.014,0.0883 ± 0.044,0.232 ± 0.015,0.00555 ± 0.0077
CN1CC[C@]2(CCN3CCc4c(oc5ccccc45)[C@@H]3C2)N(C)C1=O,1.003 ± 0.0058,0.974 ± 0.015,1.01,0.889 ± 0.24,1.013 ± 0.0058,1.02 ± 0.015
CCN(CC)C(=O)N[C@H]1C[C@@H]2c3cccc4[nH]cc(c34)C[C@H]2N(C)C1 [S(+)-Terguride],0.989 ± 0.011,1.01 ± 0.02,0.79 ± 0.37,0.996 ± 0.016,0.9953 ± 0.0015,0.993 ± 0.0056
CCCn1c(C)c(C(=O)c2cccc3ccccc23)c2ccccc21,1.001 ± 0.0083,1.03 ± 0.023,1.007 ± 0.0058,1.06 ± 0.09,0.9977 ± 0.004,1.01 ± 0.023
"Cc1c(C(=O)c2cccc3ccccc23)c2cccc3c2n1[C@H](CN1CCOCC1)CO3 [( R)-(+)-WIN 55,212-2 mesylate]",1.004 ± 0.01,0.0209 ± 0.0039,1.01 ± 0.029,0.016 ± 0.002,1.013 ± 0.0058,0.00693 ± 0.00096
CCC(=O)CCCCC[C@@H]1NC(=O)[C@H]2CCCCN2C(=O)[C@H]([C@@H](C)CC)NC(=O)[C@H](Cc2cn(OC)c3ccccc23)NC1=O [Apicidin],0.387 ± 0.16,0.954 ± 0.041,0.644 ± 0.15,0.983 ± 0.03,0.0476 ± 0.028,0.96 ± 0.022
CCS(=O)(=O)Nc1cccc(C(=C2CCCCC2)c2cnc[nH]2)c1,1.006 ± 0.0063,1.04 ± 0.015,1.01 ± 0.011,1.04 ± 0.028,0.985 ± 0.013,0.9933 ± 0.0061
"CN1CC[C@@]2(C)c3cc(O)ccc3N(C)C12 (single isomer, unassigned; (-)) [(-)-Eseroline fumarate]",0.9967 ± 0.0058,0.972 ± 0.013,1.03 ± 0.045,0.971 ± 0.011,0.9967 ± 0.0042,0.996 ± 0.012
CCn1cnc2c(Nc3cccc(Cl)c3)nc(N[C@@H]3CCCC[C@@H]3N)nc21,0.783 ± 0.025,0.0569 ± 0.018,1.01 ± 0.011,0.182 ± 0.0028,0.321 ± 0.043,0.0192 ± 0.0037
C[C@H](N)CN1CCc2ccc(Br)cc21 [VER-3323 hemifumarate salt],1.001 ± 0.0085,1.01 ± 0.024,1 ± 0.011,1.05 ± 0.021,0.9897 ± 0.0015,1 ± 0.015
C[C@H]1O[C@@H](C[N+](C)(C)C)CS1,1.013 ± 0.0058,1.007 ± 0.0058,1,1 ± 0.024,0.9857 ± 0.0046,0.9857 ± 0.0038

SMILES,normalised cell viability [1],normalised cell viability [2],normalised cell viability [3],normalised cell viability [4],normalised cell viability [5],normalised cell viability [6]
"CC12CCC3C(CCC4=C(O)C(=O)CCC43C)C1CCC2=O (stereo not drawn) [4-Androsten-4-ol-3,17-dione]",0.9977 ± 0.0021,0.9747 ± 0.0093,0.999 ± 0.001,1 ± 0.011,0.995 ± 0.015,1.003 ± 0.0061
Cc1c(N)nc([C@H](CC(N)=O)NC[C@H](N)C(N)=O)nc1C(=O)N[C@H](C(=O)N[C@H](C)[C@@H](O)[C@H](C)C(=O)N[C@H](C(=O)NCCc1nc(-c2nc(C(=O)NCCC[S+](C)C)cs2)cs1)[C@@H](C)O)[C@@H](OC1OC(CO)C(O)C(O)C1OC1OC(CO)C(O)C(OC(N)=O)C1O)c1cnc[nH]1 (stereo partly drawn) [Bleomycin sulfate],0.669 ± 0.048,0.196 ± 0.017,0.9903 ± 0.0051,0.637 ± 0.034,0.142 ± 0.024,0.0339 ± 0.0093
CCC1(c2ccc(N)cc2)CCC(=O)NC1=O (racemic) [(±)-p-Aminoglutethimide],0.997 ± 0.0052,1.01,0.866 ± 0.23,1 ± 0.027,1.006 ± 0.0063,1
CN[C@@H]1C[C@@H](c2ccc(Cl)c(Cl)c2)c2ccccc21 [Indatraline hydrochloride],1 ± 0.0095,0.931 ± 0.02,1.02 ± 0.021,1.04 ± 0.084,1.01,1.03 ± 0.05
C[Se]C[C@H](N)C(=O)O [Se-(methyl)selenocysteine hydrochloride],1.006 ± 0.0069,1.02 ± 0.015,1,0.859 ± 0.28,1.006 ± 0.0069,1.01 ± 0.016
C=C(C)[C@H]1Cc2c(ccc3c2O[C@@H]2COc4cc(OC)c(OC)cc4[C@@H]2C3=O)O1 [Rotenone],0.627 ± 0.064,0.39 ± 0.013,0.969 ± 0.016,0.685 ± 0.094,0.22 ± 0.011,0.115 ± 0.019
C=CCc1ccccc1OCC(O)CNC1(C)CCC(C(C)(C)NC(=O)CBr)CC1 (stereo not drawn) [Bromoacetyl alprenolol menthane],0.9893 ± 0.0093,-0.000605 ± 0.0006,0.994 ± 0.016,0.0027 ± 0.0058,0.978 ± 0.004,-0.000518 ± 0.00015
C1CN1c1nc(N2CC2)nc(N2CC2)n1 [Triethylenemelamine],1.023 ± 0.0058,0.775 ± 0.022,1.017 ± 0.0058,0.989 ± 0.015,0.993 ± 0.0082,0.273 ± 0.028
C=CCN(C1=NCCN1)c1c(Cl)cccc1Cl [Alinidine],0.999 ± 0.012,0.992 ± 0.016,1.02 ± 0.049,1 ± 0.021,0.9973 ± 0.0031,0.9913 ± 0.0035
O=C1C=CC(=O)C=C1 [p-Benzoquinone],1.007 ± 0.0058,1.01 ± 0.012,1.006 ± 0.0075,0.999 ± 0.03,1.01 ± 0.012,0.999 ± 0.011
Cc1nc(-c2ccc(-c3ccc(C(=O)N4CCc5cc6c(cc54)C4(CCN(C)CC4)CO6)cc3)c(C)c2)no1,0.994 ± 0.0066,0.356 ± 0.53,1.02 ± 0.02,1.1 ± 0.021,0.994 ± 0.014,0.00588 ± 0.0059
"CC1C2Cc3ccc(O)cc3C1(C)CCN2CC1CC1 (single isomer, unassigned; (+)) [(+)-Cyclazocine]",1.001 ± 0.0085,1.003 ± 0.0058,1 ± 0.01,0.978 ± 0.013,1.01,0.9993 ± 0.0095
CCCN(CCC)C1CCc2cccc(O)c2C1 (racemic) [(±)-8-Hydroxy-DPAT hydrobromide],1.02 ± 0.017,1.01 ± 0.01,1.01 ± 0.01,1.004 ± 0.0098,0.9967 ± 0.0058,0.9947 ± 0.0067
C=CCN1CC[C@]23c4c5ccc(O)c4O[C@H]2/C(=N/N=C2\CC[C@@]4(O)[C@H]6Cc7ccc(O)c8c7[C@@]4(CCN6CC=C)[C@H]2O8)CC[C@@]3(O)[C@H]1C5 [Naloxonazine dihydrochloride],0.9893 ± 0.008,1.03 ± 0.02,1 ± 0.01,1.03 ± 0.064,0.9877 ± 0.0015,1.01 ± 0.01
CC[C@H]1CN2CCc3cc(OC)c(OC)cc3[C@@H]2C[C@@H]1C[C@H]1NCCc2cc(OC)c(OC)cc21 [Emetine dihydrochloride hydrate],0.0625 ± 0.016,0.0175 ± 0.00036,0.342 ± 0.016,0.165 ± 0.0093,0.0125 ± 0.001,0.0108 ± 0.0029
CCCN(CCC)[C@@H]1CCc2c(F)ccc(O)c2C1 [R(+)-UH-301 hydrochloride],1.013 ± 0.0058,1.017 ± 0.0058,1.03 ± 0.021,1.017 ± 0.0058,1.02,1.017 ± 0.0058
"OC[C@H]1O[C@@H](n2cnc3cc(Cl)c(Cl)cc32)[C@H](O)[C@@H]1O [5,6-Dichlorobenzimidazole riboside]",1.007 ± 0.0058,0.998 ± 0.013,1.007 ± 0.0058,1.03 ± 0.01,0.988 ± 0.008,0.991 ± 0.0053
"NC1CCc2cc(O)c(O)cc2C1 (stereo not drawn) [6,7-ADTN hydrobromide]",1.001 ± 0.009,1.01 ± 0.011,0.992 ± 0.022,1.002 ± 0.0068,0.98433 ± 0.00058,0.9887 ± 0.0059
O=C[C@H](Cl)[C@@H](O)[C@H](O)[C@H](O)CO [2-Chloro-2-deoxy-D-glucose],1 ± 0.013,0.9953 ± 0.0015,1.01 ± 0.012,0.994 ± 0.01,0.9807 ± 0.0011,0.9817 ± 0.0067
